High-throughput results: PubChem BioAssay, several laboratories
Sampled rows, rich in hits. Any-hit rate of the full collection: about 1.5%.
Plk1 PBD FP: Plk1 (human) PBD binding inhibition | Plk1 PBD phosphopeptide binding, fluorescence polarization | inhibition, %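 (tested at about 20 µM)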 | hit rate 0.13% among 97,000; in the data active = inhibition above about 34%, passing the limit was not always enough
ROCK2 blocker: inhibitors of human Rho kinase 2; O75116; purified ROCK2, Kinase-Glo ATP depletion luminescence; inhibition, % at 6 µM; hit rate 0.35% among 60,000;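 active = inhibition above the screen-wide mean inhibition plus 3 SD, cut at about 18% in these data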
PLK1 inh: blocks human PLK1 kinase activity. inhibition, % at 10 µM. AID 619. hit rate 0.53% among 97,000. recombinant PLK1 kinase, TR-FRET peptide phosphorylation;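 active = inhibition of 50% or more in the single-concentration screen; inactive = inhibition below 50%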
JNK3 blocker: inhibitors of human JNK3 kinase. P53779. purified JNK3 kinase activity, HTS. AID 746. inhibition, % at 8 µM. hit rate 0.61% among 60,000; in the data active = inhibition above about 17%
Target sequence (P53779 whole entry, looked up): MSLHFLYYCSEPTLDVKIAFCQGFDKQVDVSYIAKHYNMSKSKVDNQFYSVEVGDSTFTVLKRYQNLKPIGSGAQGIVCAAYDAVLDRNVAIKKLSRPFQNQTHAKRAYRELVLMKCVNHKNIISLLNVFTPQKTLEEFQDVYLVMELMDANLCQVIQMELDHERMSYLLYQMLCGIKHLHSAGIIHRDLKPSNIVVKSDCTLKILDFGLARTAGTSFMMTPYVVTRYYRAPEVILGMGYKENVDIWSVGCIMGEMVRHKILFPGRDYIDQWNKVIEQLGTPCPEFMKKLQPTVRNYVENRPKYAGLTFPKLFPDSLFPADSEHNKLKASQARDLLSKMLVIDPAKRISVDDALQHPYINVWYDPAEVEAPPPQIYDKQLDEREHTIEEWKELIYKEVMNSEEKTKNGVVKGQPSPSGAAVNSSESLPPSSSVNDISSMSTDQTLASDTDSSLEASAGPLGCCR
FAK inh: blocks human focal adhesion kinase activity; biochemical FAK kinase activity assay; hit rate 0.84% among 97,000; AID 727; Q05397; inhibition, %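 (tested at 7 µM)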
PKA inh: blocks human protein kinase A activity. P17612. PKA Kemptide phosphorylation, Kinase-Glo ATP luminescence. inhibition, % at 6 µM. hit rate 0.1% among 65,000. AID 524;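 active = inhibition above the screen-wide mean inhibition plus 3 SD, cut at about 21% in these data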
PLK1 inh conf: PLK1 (human) kinase inhibition, confirmed; hit rate 20% among 210; shares compounds with PLK1 inh; inhibition, % at 10 µM; recombinant PLK1 kinase, TR-FRET peptide phosphorylation;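 active = inhibition at or above 50% in each of two repeat confirmation tests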
TR-FRET interf: interferes with the Plk1 assay readout, not true inhibition; shares compounds with PLK1 inh; inhibition (interference), % at 10 µM; 210 tested, under 10 active; Plk1 TR-FRET assay interference, compound added post-reaction;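 active = both duplicate runs show 50% or greater inhibition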
Redox H2O2 DR: redox cycling H2O2 generation counter-screen for Plk1 PBD; EC50, µM; shares compounds with Plk1 PBD FP; 120 tested, under 10 active; DTT; call rule not given here
FAK inh conf: confirmation of human focal adhesion kinase (FAK) inhibitors; AID 794; inhibition, % at 7 µM; shares compounds with FAK inh; hit rate 28% among 750; FAK kinase biochemical inhibition assay
Large screens that a line does not name were inactive (follow-up assays come after a bar, where shown). Cut-off read from the data, not from the text of the source, unless noted: active = inhibition above about 19%; inactive = the rest.

CCOc1ccc(Br)cc1/C=N/O	none (no result: ROCK2 blocker, JNK3 blocker, PKA inh)
Cc1nn(CCC(=O)NNC(=S)NCC(C)C)c(C)c1Br	none (no result: ROCK2 blocker, JNK3 blocker, PKA inh)
COC(=O)CSc1nc2cc(OC)ccc2cc1C#N	PLK1 inh 87 | PLK1 inh conf inactive | TR-FRET interf inactive
c1ccc2c(N3CCOCC3)nc(N3CCOCC3)nc2c1	none (no result: ROCK2 blocker, JNK3 blocker, PKA inh)
c1ccc2c(-c3ccncc3)c[nH]c2c1	ROCK2 blocker 89, PLK1 inh 78, FAK inh 21, PKA inh 65 | PLK1 inh conf 71 | TR-FRET interf inactive | FAK inh conf inactive
O=C(O)COc1ccc(Br)cc1/C=N/O	Plk1 PBD FP 45 | Redox H2O2 DR inactive
COc1cc(/C=C(/C#N)c2nc3ccccc3[nH]2)ccc1OCc1ccc(C(=O)O)o1	none (no result: ROCK2 blocker, JNK3 blocker, PKA inh)
Cc1cc(C(=O)CSc2nnc(-c3cccs3)o2)c(C)n1-c1ccccc1	none (no result: Plk1 PBD FP, PLK1 inh, FAK inh)
Cc1[nH]n2c(=O)cc(-c3ccc([N+](=O)[O-])cc3)nc2c1-c1ccccc1	Plk1 PBD FP 35 (no result: ROCK2 blocker, JNK3 blocker, PKA inh) | Redox H2O2 DR inactive
Cc1ccc(OCC(=O)Nc2ccc(N3CCOCC3)cc2)cc1	Plk1 PBD FP 39 | Redox H2O2 DR inactive
Cc1ccccc1Nc1cc2ccccc2c(=O)[nH]1	none (no result: Plk1 PBD FP, PLK1 inh, FAK inh)
Cc1ccc(CC2CC(=O)N(c3cc(C)on3)C2=O)cc1 (stereo not given)	PLK1 inh 70 | PLK1 inh conf inactive | TR-FRET interf inactive
Nc1[nH]ncc1C(=O)Nc1cccc(C(F)(F)F)c1	PLK1 inh 78 | PLK1 inh conf 75 | TR-FRET interf inactive
Cc1ccc(-c2ccc(C3C(C#N)=C(N)Oc4n[nH]c(C)c43)o2)cc1 (stereo not given)	none (no result: ROCK2 blocker, JNK3 blocker, PKA inh)
CCC(c1nnc(SCC(=O)NCCc2ccc(Cl)cc2Cl)o1)N(C)C (stereo not given)	none
CSC1=NCCN1C(=O)COc1ccc2ccccc2c1	none
NC(=O)C1(N2CCCCC2)CCN(C(=O)NC2CCCCC2)CC1	Plk1 PBD FP 52 | Redox H2O2 DR inactive
COc1nnc(-c2ccc(N3CCCCC3)c(NC(=O)C3CCCCC3)c2)c2ccccc12	none (no result: ROCK2 blocker, JNK3 blocker, PKA inh)
NC(=O)C1(N2CCCCC2)CCN(C(=O)NC23CC4CC(CC(C4)C2)C3)CC1	none (no result: ROCK2 blocker, JNK3 blocker, PKA inh)
Cn1nnnc1SCC(=O)Nc1ccc(N2CCOCC2)cc1	PLK1 inh 75 (no result: ROCK2 blocker, JNK3 blocker) | PLK1 inh conf inactive | TR-FRET interf inactive
CSc1nc(NCC(C)C)c2c3c(sc2n1)CN(C)CC3	none (no result: ROCK2 blocker, JNK3 blocker, PKA inh)
CNC(=O)CC(C(=O)O)c1ccc(OCC(C)C)cc1 (stereo not given)	Plk1 PBD FP 64 | Redox H2O2 DR inactive
CCC(=O)n1nc(-c2ccccc2)nc1SCC(=O)Nc1ccc(C)cc1	none (no result: ROCK2 blocker, JNK3 blocker, PKA inh)
C=CCNC(=S)N/N=C(\C)c1ccccn1	none (no result: ROCK2 blocker, JNK3 blocker, PKA inh)
COc1ccc(Cl)cc1NC(=O)Cn1c(=O)n2nc(C)nc2c2ccccc21	PLK1 inh 78 | PLK1 inh conf inactive | TR-FRET interf inactive
O=C1CCN2C=Nc3cccc4ccc1c2c34	Plk1 PBD FP 51 | Redox H2O2 DR inactive
CCc1nc2cc(Cl)c(Cl)cc2[nH]1	Plk1 PBD FP 50 | Redox H2O2 DR inactive
COCCn1c(COc2cccc(OC)c2)nnc1SCC(=O)N1CCOCC1	none
CCCc1[nH]nc2c1C(c1ccc(O)c(OC)c1)C(C#N)=C(N)O2 (stereo not given)	PLK1 inh 109, FAK inh 20 | PLK1 inh conf inactive | TR-FRET interf inactive | FAK inh conf inactive
CCNC(=O)CSc1ncnc2sccc12	none (no result: ROCK2 blocker, JNK3 blocker, PKA inh)
C/C(=C/C(=O)NCc1ccccc1)C(=O)O	none (no result: ROCK2 blocker, JNK3 blocker, PKA inh)
CC(C)OCCCNC(=O)c1ccc(NC(=O)C2CCCO2)cc1 (stereo not given)	Plk1 PBD FP 35 (no result: ROCK2 blocker, JNK3 blocker) | Redox H2O2 DR inactive
Cn1ncc2c1ncn1nc(CCc3ccccc3)nc21	none
CCCc1nc2n[nH]c(N)c2c2c1CCC2	none (no result: Plk1 PBD FP, ROCK2 blocker, PLK1 inh, JNK3 blocker, FAK inh)
O=C(c1ccc(-n2cnnn2)cc1)N1CCCCC1	Plk1 PBD FP 48 (no result: ROCK2 blocker, JNK3 blocker, PKA inh) | Redox H2O2 DR inactive
Cc1ccc2c(COC(=O)c3n[nH]c4ccccc34)cc(=O)oc2c1	none (no result: Plk1 PBD FP, ROCK2 blocker, PLK1 inh, JNK3 blocker, FAK inh)
O=C1CN(c2ccc(Br)cc2)C(=O)N1CC(=O)N1CCCc2ccccc21	Plk1 PBD FP 46 | Redox H2O2 DR inactive
Cc1ccc(Cl)cc1N(Cc1ccc(C(=O)NCc2cccnc2)cc1)S(=O)(=O)c1ccccc1	none (no result: ROCK2 blocker, JNK3 blocker, PKA inh)
O=c1[nH]cnc2cc(-c3ccccc3)sc12	PLK1 inh 80 | PLK1 inh conf 73 | TR-FRET interf inactive
Cc1cccc2cc3c(N)c(C#N)sc3nc12	none
COc1ccccc1NC(=O)CSc1nnc(Cc2ccccc2)o1	none
NC(=O)C1CCN(C2=C(Cl)C(=O)c3ccccc3C2=O)CC1	Plk1 PBD FP 66 (no result: ROCK2 blocker, JNK3 blocker, PKA inh) | Redox H2O2 DR inactive
N#Cc1c(NC(=O)CSc2ncnc3sccc23)oc(-c2ccco2)c1-c1ccco1	PLK1 inh 77, FAK inh 22 | PLK1 inh conf inactive | TR-FRET interf inactive | FAK inh conf inactive
CCc1nc(SCC(=O)N2CCC(Cc3ccccc3)CC2)c2c(=O)n(C)c(=O)n(C)c2n1	none (no result: ROCK2 blocker, JNK3 blocker, PKA inh)
Cc1ccc(Cn2c3ccccc3c3cn[nH]c(=O)c32)cc1	none (no result: Plk1 PBD FP, PLK1 inh, FAK inh)
O=C(Nc1nc2ccccc2s1)c1cc2c(s1)-c1ccccc1OC2	Plk1 PBD FP 53 (no result: ROCK2 blocker, JNK3 blocker, PKA inh) | Redox H2O2 DR inactive
COc1ccc2cc(C#N)c(SCC(=O)N3CCCC3)nc2c1	none
COc1ccc(S(=O)(=O)Cc2ccc(C(=O)N3CCN(c4cccc(C)c4)C(C)C3)o2)cc1 (stereo not given)	PLK1 inh 73 | PLK1 inh conf inactive | TR-FRET interf inactive
COC(=O)c1ccccc1NC1=C/C(=N\S(=O)(=O)c2cccs2)c2ccccc2C1=O	Plk1 PBD FP 56 (no result: ROCK2 blocker, JNK3 blocker, PKA inh) | Redox H2O2 DR inactive
CCc1nc2n[nH]c(N)c2c2c1CSC(C)(C)C2	PLK1 inh 77 | PLK1 inh conf 72 | TR-FRET interf inactive
Cc1cc(N)ccc1N1CCCC1	PLK1 inh 80, FAK inh 74 (no result: ROCK2 blocker, JNK3 blocker, PKA inh) | PLK1 inh conf inactive | TR-FRET interf inactive | FAK inh conf 58
CNc1nn(-c2cccc(Cl)c2)nc1N	none (no result: Plk1 PBD FP, PLK1 inh, FAK inh)
CCn1c(C)cc(/C=C2\SC(=O)N(CC(=O)Nc3ccc(C)c(C)c3)C2=O)c1C	none (no result: ROCK2 blocker, JNK3 blocker, PKA inh)
O=C(CN1C(=O)COc2ccccc21)NCc1ccc(C(=O)O)cc1	Plk1 PBD FP 51 | Redox H2O2 DR inactive
CC(C)=CC(=O)NCCc1ccccc1	Plk1 PBD FP 51 | Redox H2O2 DR inactive
CCC(=O)Nc1ccccc1C(=O)NC1CCCCC1	Plk1 PBD FP 41 (no result: ROCK2 blocker, JNK3 blocker, PKA inh) | Redox H2O2 DR inactive
CCOc1cccc(CNn2cnnc2)c1OCc1ccccc1Cl	none (no result: ROCK2 blocker, JNK3 blocker, PKA inh)
